# Assays:
# Test in all cases: PBM binding z-score (relative to random genomic background probes); higher = stronger binding; sequences stand for … in GC…GCGATTGACAGCGTAGAATGAAGG
# [1] = test system: RARb homodimer (NR concentration 270 nM)
# Outline: (§1)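 Each nuclear receptor dimer, without ligand, was incubated for 1 h on custom Agilent 4×180K protein-binding microarrays. Binding was detected with antibodies against each partner (one per run), and scanned fluorescence was regression-normalized. The binding z-scores are referenced to random human genomic background probes.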
# [2] = test system: RARg:RXRa (NR concentration 270 nM, RXRa partner concentration 90 nM)
# Outline: as §1
# [3] = test system: RARg homodimer (NR concentration 270 nM)
# Outline: as §1
# [4] = test system: RXRa DBDmut IVT, anti-RXR (DBD mutation: RXRa K156A/R161A, NR concentration 90 nM)
# Outline: as §1
# [5] = test system: RXRa homodimer (NR concentration 180 nM)
# Outline: as §1
# [6] = test system: THRa:RXRa (NR concentration 90 nM, RXRa partner concentration 90 nM)
# Outline: as §1
# [7] = test system: THRa homodimer (NR concentration 90 nM)
# Outline: as §1
# [8] = test system: VDR homodimer (NR concentration 270 nM)
# Outline: as §1
Sequence,PBM binding z-score [1],PBM binding z-score [2],PBM binding z-score [3],PBM binding z-score [4],PBM binding z-score [5],PBM binding z-score [6],PBM binding z-score [7],PBM binding z-score [8]
CCGACTGGGGCAAAGGTTTCCATACTCAGTACGA,0.438,0.385,0.445,0.213,0.448,-0.0772,-0.282,-0.026
CGTCCAAGGTCATAGTAGGTCAGTGAAGACAGAT,4.63,6.11,6.44,4.14,6.11,4.94,2.97,3.93
TCTTGTAGATCAAGCAGGATAAGAAAGCCTGAGT,-0.48,-0.278,-0.0385,0.533,-0.0789,-0.341,-0.704,0.105
ATCTCTAGGTAGAGATAGTTCAGTGAATGCAAAT,0.368,0.166,0.357,-0.163,0.115,0.148,-0.22,0.338
TCTGCTAGGTCAAAGATGGTCAGCTAATCTGCTA,3.04,3.65,4.3,1.31,2.65,3.05,0.196,-0.234
ACTATTAGTTGACTTAGGGCAACCGGTACGACGC,1.12,0.684,0.734,0.426,0.446,1.47,0.512,0.456
CGAACTAGGTCAAGGACAATGAATCTCCGCACGC,3.13,3.87,4.64,1.52,2.78,3.12,2.15,0.633
GCATATAGGTAGTACAAGGTGAAAGTCCGATTGT,0.817,0.404,0.395,0.422,0.53,3.23,1.02,0.0912
AATACAGTGTCATCGTAGGCCAGAGTACGCACAG,0.72,0.907,1.24,0.561,0.84,1.81,-0.754,0.395
AGATGTAGGTTATCGGGTCATTCAGTTTGCGCAT,3.17,3.19,2.6,1.75,3.47,3.46,2.87,3.92
CGTCCAAGGTCAGAGAGGTCCGTGAATGCCGAGT,3.81,4.45,5.28,2.56,3.48,3.5,1.77,2.04
ATCTCTAGGTCACCAAGTTCAGTGAATGCCGAAC,4.45,5.35,6.25,2.74,4.73,3.89,3.22,6.15
ATATGTAGGTTAAGGGTCATTGAGGTTGGTTCGC,4.17,4.87,3.36,1.89,6.28,3.55,2.06,4.8
CGTCCCAGGTCAAGGTCAGTGAAAGAGACTCGAA,4.62,5.74,6.29,2.55,5.19,4.18,3.61,2.6
AGAATGAGGTTAATATCAGGGAAACAGAATACAT,0.835,1.84,1.48,1.22,2.14,2.36,0.795,0.82
GCAGTCAGGTGAAACGCAGGTAACTCAGGGTGGC,0.205,0.634,0.376,-0.235,0.237,1.8,0.308,-0.682
GCTAGCAGGCCATTTGGGTCATTCAATGACGGGC,1.64,0.979,1.01,0.394,0.908,1.82,0.24,1.21
GAAGACAGGTGAAACGCAGGTAACTCAGGGTGGC,0.467,0.851,0.0189,-0.671,0.66,1.49,-0.0479,-0.373
GCATATAGGTAATACAACGTGAAAGTCCGATTGT,-0.603,0.114,0.451,0.181,0.119,-0.366,-0.557,-0.205

Sequence,PBM binding z-score [1],PBM binding z-score [2],PBM binding z-score [3],PBM binding z-score [4],PBM binding z-score [5],PBM binding z-score [6],PBM binding z-score [7],PBM binding z-score [8]
CCAGATAGGTGAGAAGGTAACTCAGCCTCGATTA,0.492,0.647,0.649,0.238,0.44,0.177,-0.0242,-0.157
AGAATGAAGTTATACGTAGATCAGGGAAGAAAGT,-0.451,0.0716,0.29,-0.796,-0.0486,-0.563,-0.66,-0.183
GCATATAGATAATACAAGGTGAAAGTCCGATTGT,0.678,0.441,0.694,0.234,0.586,2.26,0.964,0.0275
ATCTCAAGGTAAAAGTTCAGTGAATCCCGAGGAT,2.4,2.29,1.96,0.614,2.21,1.94,0.529,1.28
ATCGAAAGGTCGTGAGGTTAGTATACAGAAAGGC,3.14,4.88,4.09,1.9,5.43,3.2,1.07,1.84
TCTAGCAGGCCAGAGCGTCACTCAAGAGGTACGG,-0.99,-0.32,-0.282,-0.0985,-0.0625,-1.43,-1.22,-0.792
CGTCCAAGGTCAGCAGGTCAGGGAAAGCGACGTG,5.01,6.64,7.24,2.62,5.64,3.84,2.59,1.53
AGACTGAGGTTATACGTAGATCAGGGAAGAAAGT,0.864,1.64,1.03,1.44,2.09,2.01,0.684,0.49
GCTGCTAGATCAGGTTGGTCAGCTAACGGGTACG,-0.151,-0.607,-0.66,-0.411,-0.416,-0.611,-0.864,0.19
GCAAATAGGTAATACAAGGTGAAAGTCCGATTGT,0.898,0.546,0.597,0.463,0.951,4.22,0.778,-0.442
AGAACGAGGGCAATGAGTTGTTAGCACGGGTGGC,0.552,0.787,1.3,1.76,0.588,0.64,-0.39,2.19
ACTAGTTGGCCAGCTGAGGTCACACACAATTCGG,3.96,3.64,3.6,0.874,4.1,4.47,5.09,2.74
GCGACTGGGGCATCAGCAGATTACCATAACTTAA,0.257,-0.0173,0.481,0.186,-0.143,-0.135,-0.286,-0.431
ATTTCTAGGTAAGACTCAGTTCAGTGAAGAACGC,0.518,0.801,0.283,0.956,0.351,0.941,0.851,2
CCTCGGAGGACAGAAGGTCAGAGCAGTCCGCTTT,3.7,3.53,3.41,0.444,2.16,2.67,-0.117,0.311
AGACCGAGGGCACGCTGAGTTGATAGCAGAGTAG,1.33,2.22,2.06,1.49,1.31,1.77,-0.237,1.75
CCTCGGACGACAGAAGGTCAGAGCTGTCCGCTTT,3.09,2.54,2.68,0.306,1.98,1.57,-0.117,0.204
CCTTACGGGTCACTCCAGGTTATAGCATCGGAGT,3.23,4.39,4.35,1.5,4.36,4.89,0.826,1.69
AGAACGGGGGCAATGAGTTGATAGCACGGGTGGC,1.83,2.87,2.43,3.17,2.3,2.45,1.33,5.08

Sequence,PBM binding z-score [1],PBM binding z-score [2],PBM binding z-score [3],PBM binding z-score [4],PBM binding z-score [5],PBM binding z-score [6],PBM binding z-score [7],PBM binding z-score [8]
CCTTACGGGTCACGAGGTTTTAGCACGACGAGCG,3.71,5.63,5.4,1.57,6.87,3.12,0.658,1.4
CAAACTAGGTCACAGAGGTGAAAGTCCGTGCGTA,3.98,5.15,5.24,1.76,4.44,3.9,2.28,2.6
ACTAGCAGGCCAAATTTGGGTCACTCAAACAAAG,2.36,2.39,1.39,0.0631,0.936,2.45,0.758,-0.0164
GCATATAGGTAATACAAGTTGAAAGTCCGATTGT,0.185,0.232,0.481,0.331,0.404,1.76,-0.418,0.193
TCCTATAGGTAAATGCTAGGTGAAAGTCCGATCT,0.372,0.374,0.00496,1.14,0.554,1.55,0.305,-0.299
CCTCGGAGAACAACAGGAGGTCAGAGCTGCCAGA,2.85,1.99,1.83,0.121,1.86,2.02,0.641,0.996
GGAACGAGGGCAAAGTTGCTAGCATCTGTCGACG,1.09,1.27,1.73,2.63,1.07,0.852,-0.505,1.46
CCTGCTAGGTCATGGGCAGCTAATCTACAGTATG,2.79,4.04,4.39,1.05,2.83,2.89,0.639,-0.0786
TCTTGTAGATCAAACGTTAAGAAAGCCGAAGCCT,-0.779,-0.146,-0.238,0.749,0.138,-0.412,-0.567,-0.573
TAGCCTAGGTAAGATCGGGCCAGTATACGCTATA,-0.638,-0.26,-0.321,-1.17,-0.364,1.37,-0.927,-0.857
CGCCCAAGGTCATAGGAGGTCAGTGAAGACAGAT,5.6,6.7,7.14,3.41,6.07,5.34,3.1,3.97
TCTGCTAGGTCAGTTGGTCAGCTTACGAGCTGCC,2.7,2.62,3.97,0.621,0.757,1.26,0.376,-0.597
CCTACTGGGCCACGAAAGGTCTTTGATTCAGTGA,1.03,0.285,0.261,-0.372,0.067,1.06,-0.141,-0.432
TAGCATAGGTCATTCAGGGGCCAGTATAGAAAGC,3.72,7.38,5.09,1.83,5.02,3.87,-0.317,0.876
GCTGCGAGGTCAGGTTGGTCAGCTAACGGGTACG,3.93,4.9,5.27,3.04,4.52,3.7,2.31,2.88
ATCTCTAGGTAAACAAGTTCAGTGAATGCCGAAC,1.51,0.719,1.05,1.09,0.385,1.33,0.65,2.69
ATCTCTAGGTAGCAAGTTCAGTGAAAGAGAGGAC,1.48,0.743,0.963,0.543,0.352,0.972,0.46,2.36
ATATGTAGGTTAGCGGGTCATTCAGTTTGCGCAT,2.65,2.83,2.37,1.42,2.77,2.06,1.08,2.76
CAAACTAGGTCTCGAAAGGTCAAAGTCGAATGAC,4.49,5.71,5.18,1.18,6.53,3.97,1.2,2.67

# From the supplement of paper PMC6555819
